# Screens from PubChem BioAssay.
# Shown is part of a subset that was picked to be rich in hits.
# Cruzain Triton: blocks cruzain activity in presence of Triton detergent | hit rate 0.43% among 200,000 | Potency, µM, hits mostly inhibitors | P25779 | purified cruzain, Z-FR-AMC fluorescence, 0.01% Triton; note: nearly all actives have a fitted effect of over 40% in size
# Target sequence (P25779 123-467 limits assumed): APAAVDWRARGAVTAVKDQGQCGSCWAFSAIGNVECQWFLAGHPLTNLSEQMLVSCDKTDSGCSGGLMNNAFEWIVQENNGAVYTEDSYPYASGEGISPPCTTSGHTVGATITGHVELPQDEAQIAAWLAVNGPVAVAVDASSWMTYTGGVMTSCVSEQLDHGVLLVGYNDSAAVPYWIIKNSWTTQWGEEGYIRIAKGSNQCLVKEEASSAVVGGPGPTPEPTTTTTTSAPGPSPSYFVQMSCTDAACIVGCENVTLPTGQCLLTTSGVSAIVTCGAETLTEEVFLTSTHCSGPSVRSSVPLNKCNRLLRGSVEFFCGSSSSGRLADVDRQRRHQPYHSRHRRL
#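 Detergent-containing run (0.01% Triton X-100) in acetate buffer pH 5.5 with 5 mM DTT: enzyme at 1.5 nM final, 15 min compound preincubation at room temperature, then 2 uM Z-FR-AMC substrate. Activity taken as 60 s fluorescence increase at 360/450 nm.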
# NS1 inh: influenza NS1 inhibition; Potency, µM (series often up to 46.1 µM); AID 2326; hit rate 0.4% among 270,000; calls by dose curve; note: actives are rising curves; nearly all actives have a fitted effect of over 50% in size
#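 Recovery from NS1-induced slow growth read by OD600 in budding yeast switched to galactose assay medium (pH 6.0, -URA) at 1:100 dilution. Compound 23 nl per well; the matching strain lacking NS1 serves as control.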
# Cruzain inh noDet: cruzain (T. cruzi) inhibition without detergent; Potency, µM, actives largely listed as inhibitors; P25779; purified cruzain, Z-FR-AMC fluorescence, no detergent; hit rate 2.3% among 200,000; note: nearly all actives have a fitted effect of over 40% in size
#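 Detergent-free condition (0.00005% Triton X-100) in acetate buffer pH 5.5 with DTT. 1.5 nM enzyme and compound were pre-mixed 15 min, then 2 uM Z-FR-AMC substrate added; reaction progress from fluorescence change between first and third reads (60 s).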
# A number is an active result; – = inactive; ? = inconclusive; · = not tested or not shown; ! = a repeat was not active. Unless noted, calls come from the whole dose curve; as a rule, active = well fitted curve in the direction sought with a large enough effect; inconclusive = small, poorly fitted or top-dose-only effect, or another doubt; inactive = no such curve, though single readings can be large; an effect the other way counts as inactive or inconclusive.
SMILES,Cruzain Triton,NS1 inh,Cruzain inh noDet
COc1cc([N+](=O)[O-])ccc1NC(=O)Cc1ccccc1,·,–,·
Cc1cccc(CSc2nc3c(c(-c4cccs4)c2C#N)CN(C)CC3)c1,–,–,–
O=C(Cc1cc(=O)oc2cc(O)ccc12)NCC1CCC(C(=O)O)CC1 (stereo not given),25µM,–,–
Cc1nc(N/N=C/c2ccccc2)nc(N(C)c2ccccc2)c1[N+](=O)[O-],–,–,16µM
Cc1ccc(CNS(=O)(=O)c2ccccc2[N+](=O)[O-])cc1,·,–,·
O=C(Nc1nc2ccc(S(=O)(=O)N3CCCC3)cc2s1)c1ccc(F)cc1,–,·,–
COc1ccccc1N1CCN(S(=O)(=O)c2ccc(F)c(C(=O)Nc3ccc(Cl)cc3C(F)(F)F)c2)CC1,–,·,?
COC(=O)C1=C(C)N(c2ccc(OC)cc2)C(C)=C(C(=O)OC)C1c1ccc(OC)cc1,·,–,·
Cc1cc(-c2ccccc2)nc2cc(C(=O)OC(C)C)nn12,·,–,·
O=C(NC(=O)c1cccc(F)c1)Nc1ccc(-c2cc(C(F)(F)F)nn2-c2ccccc2)cc1,–,·,–
COc1cc(NC(C)=O)ccc1NC(=O)c1cc2ccccc2o1,·,–,·
C=CCNC(=S)Nc1nc2c(cc1C(=O)OCC)CCCC2,–,–,–
CCCCc1ccc(NC(=O)CSc2nnc(CNC(=O)c3ccco3)o2)cc1,·,–,·
O=c1c(Cc2ccc(Cl)cc2Cl)c(O)ccn1Cc1ccncc1,·,–,·
Cc1c(C(=O)OCc2ccccc2)[nH]c2c1C(=O)CC(c1ccc(C(C)(C)C)cc1)C2 (stereo not given),–,·,–
CC(CCc1ccccc1)NC(=O)c1ccc(C(=O)NC(C)CCc2ccccc2)cc1 (stereo not given),–,–,25.1µM
CNC(=O)NC(=O)C(C)OC(=O)c1ccc(Cl)c(S(=O)(=O)Nc2ccc(F)cc2)c1 (stereo not given),·,–,·
COc1ccc(-c2ccnc3nc(-n4cccc4)nn23)cc1,–,?,–
COc1ccc(CN(C(=O)CO/N=C/c2ccccc2)c2ccccc2C(=O)O)cc1,–,–,?
Cc1ccccc1C(=O)Nc1ccc(C(=O)NNC(=O)CCCOc2ccc(Cl)cc2Cl)cc1,–,–,10µM
Cc1c(Cl)cccc1N/C(SCC(=O)N1CCCCCC1)=C(/C#N)c1nc2ccccc2s1,–,–,10µM
Cc1ccc(-n2c(SCC(=O)Nc3cccc(S(=O)(=O)NC4=NCCCCC4)c3)nc3ccccc3c2=O)cc1,–,–,–
COc1ccc(C2C(C(=O)Nc3ccccc3)=C(C)N=C3SCC(=O)N32)cc1 (stereo not given),–,–,–
CCN(CCCNC(=O)c1cc2cc3ccc(OC)cc3nc2s1)c1ccccc1,20µM,·,32µM
Cc1ccc(S(=O)(=O)Nc2cc3c(C(=O)O)c(C)oc3c3ccccc23)c(C)c1,·,–,·
SMILES,Cruzain Triton,NS1 inh,Cruzain inh noDet
Cc1ccc(-n2c(C)cc(/C=N/NC(=O)c3ccncc3)c2C)cc1,–,–,–
O=C(CSc1ncc2c(n1)-c1ccccc1N(Cc1ccc(Cl)cc1)S2(=O)=O)c1ccc(Cl)cc1,–,·,20µM
O=C(COc1ccc(NC(=O)c2ccccc2)cc1)c1ccccc1,·,–,·
CCCc1cc(=O)n(-c2nc3ccccc3s2)[nH]1,·,–,·
COCCCNC(=O)c1cc(Nc2ccc(OC)cc2OC)nc2ccccc12,·,–,·
Cc1c(Cl)ccc2sc(NC(=O)CN3C(=O)c4ccccc4C3=O)nc12,–,–,10µM
O=C(NC(=S)Nc1nc2c(ccc3ccccc32)s1)c1cccs1,–,–,20µM
CNc1ncnc2ccc(-c3cccc(OC)c3)cc12,–,·,–
O=S(=O)(c1ccccc1)N1CCC[C@@]2(CCN(c3cccc(-c4ccccc4)c3)C2)C1,–,·,3.98µM
O=C(Nc1nc2ccccc2s1)c1ccc2c(c1)S(=O)(=O)c1ccccc1C2=O,·,–,·
Cc1ccc(NC(=O)c2ccc(OC(=O)COc3ccc(Cl)c(C)c3)cc2)cc1,–,–,16µM
Cc1cc(Nc2ccc(C)c(Cl)c2)nc(N2CCOCC2)n1,·,–,·
CCCCn1c(CCNC(=O)c2cccs2)nc2ccccc21,–,?,10µM
O=C(Cc1ccccc1)NNC1CC(=O)N(c2ccc(Cl)cc2)C1=O (stereo not given),·,–,·
Cc1cc(C)cc(C(=O)NCC(=O)N2CCN(c3cccc(Cl)c3)CC2)c1,·,–,·
Cc1cc(=O)n2nc(N(C)CC(=O)NCc3ccc(Cl)cc3)sc2n1,–,·,–
Cc1ccc(Nc2nc(Cl)nc(NC3CCCCC3)n2)cc1,·,–,·
CCOC(=O)Nc1ccc2c(c1)Nc1ccccc1S2,–,–,25.1µM
COc1ccc(C(C#N)(CCC#N)CCC#N)cc1OC,–,–,–
Oc1c(C=C2N=c3ccccc3=N2)sc(=S)n1-c1ccc2ccccc2c1,·,–,·
COC(=O)c1c(NC(=O)Nc2ccc(Cl)cc2)sc(C)c1C,–,–,25.1µM!
Cc1cccc(C)c1NCc1nnc(SCC(=O)Nc2nc(-c3ccccc3)cs2)n1-c1ccccc1,–,–,?
CCC1=Nc2cc(C(=O)NC3CCCC3)ccc2Sc2ccc(Cl)cc21,–,·,7.9µM
Cn1cc(/C=C(\C#N)C(=O)Nc2ncc(Cc3cccc(Cl)c3)s2)c2ccccc21,–,–,7.9µM
CSc1ccc(C(=O)Nc2ccc(-c3nc4ccccc4s3)c(O)c2)cc1,–,·,–
SMILES,Cruzain Triton,NS1 inh,Cruzain inh noDet
Cc1ccccc1-n1c2nc(=O)n(C)c(=O)c-2cc2ccccc21,·,–,·
CCc1ccc(NCc2cc3cc4c(cc3n(CC(=O)Nc3ccc(Cl)cc3)c2=O)OCO4)cc1,–,·,15.8µM
COc1cc(CNC(=O)CCC(=O)N2C[C@H]3C[C@H](C2)c2cccc(=O)n2C3)cc(OC)c1OC,·,–,·
O=C(NCc1ccc(F)cc1)c1cc2c(s1)-c1ccccc1SC2,–,·,?
Cc1cccc(C(=O)NC2CCN(CC(=O)NCc3cccs3)CC2)c1,·,–,·
Nc1ccc(O)c(-c2nc3ccccc3s2)c1,–,–,3.2µM
CCOC(=O)C1CCCN(c2c(C(=O)c3ccccc3)cnc3ccc(OC)cc23)C1 (stereo not given),·,–,·
C/C(=N\NC(=S)NCc1ccccc1)c1ccc2ccccc2c1,–,–,?
CC(=O)N1[C@H](Cc2ccccc2)C=C[C@]1(C)C(=O)NCCc1c[nH]c2ccccc12,–,–,?
COCCn1c(SCC(=O)NCc2ccc(OC)c(OC)c2)nc2ccccc21,·,–,·
CN(CC(=O)Nc1ccc2c(c1)OCCO2)S(=O)(=O)c1ccc(F)cc1,·,–,·
CC(C)Cc1ccc(C(C)C(=O)Nc2ccc(O)cc2)cc1 (stereo not given),·,–,·
CCN(CC)c1ccc(NC(=O)/C=C\c2ccccc2Cl)cc1,–,–,25µM
COC(=O)NC(=S)Nc1ccc(Oc2ccc(Cl)cc2Cl)c(Cl)c1,–,–,25µM
C[C@@H](C(=O)Nc1ccc2ccccc2c1)[C@@H]1C[C@@]1(C)[C@@H](NS(=O)(=O)c1ccc2ccccc2c1)c1ccccc1,–,·,7.9µM
COc1ccc(CCNc2nc(-c3sc(N)nc3C)cs2)cc1OC,14µM,?,10µM
N#Cc1c(/N=C/c2ccco2)sc2c1CCCCC2,–,–,–
CCOC(=O)c1ccccc1NC(=O)CSc1ccc(-c2cccs2)nn1,–,·,–
